Compound activity (PubChem BioAssay)
An excerpt weighted towards active compounds, which were near 19% of everything screened.
HT1080NT lethal: kills 2HG-producing HT-1080-NT fibrosarcoma cells; AID 686970; Potency, µM (highest dose often 46.1 µM), for inactives: at the highest dose activity, negative = less viability, actives largely listed as cytotoxic; hit rate 1.6% among 360,000; HT-1080-NT fibrosarcoma viability, CellTiter-Glo ATP luminescence, 48 h;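 also: NT is the 2HG producing partner of a matched IDH1 knockdown line; potency is read from the fitted curve at half-maximal effect; 0% = DMSO-treated cells and -100% = media-only wells without cells; nearly all actives have a fitted effect of over 55% in size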
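750 cells/well, RPMI + 5% FBS; 2 h settle, compound pin-transfer, 48 h at 37 degrees C. CellTiter-Glo 10 min RT, luminescence. Normalized to DMSO and media-only wells.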
uPA surface inh: cell surface uPA generation inhibition | cell surface uPA generation assay, qHTS | Potency, µM (series often up to 38.3 µM), for the others: at the highest dose activity change, negative = inhibition, hits mostly inhibitors | hit rate 0.31% among 330,000 | AID 540303; active = well fitted inhibition curve with a large enough effect; inconclusive = small, poorly fitted or top-dose-only effect; inactive = no such curve, though single readings can be large or run the other way; tested in mouse RAW 264.7 cells; also: potency is read from the fitted curve at half-maximal effect; nearly all actives have a fitted effect of over 55% in size
TDP1 cell CPT: DT40-hTDP1 cell growth loss with CPT; chicken DT40 Tdp1-/-;hTDP1 cells + 20 nM CPT, ATP luminescence, 48 h; Potency, µM (series often up to 46.2 µM), for inactives: at the highest dose activity change, negative = growth inhibition, usual class: inhibitors; hit rate 12% among 420,000; AID 686979; also: potency is read from the fitted curve at half-maximal effect; nearly all actives have a fitted effect of over 55% in size
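Chicken DT40 Tdp1-/- cells stably complemented with human TDP1 were seeded at 400 cells/well in medium containing 20 nM camptothecin, exposed to pin-transferred compounds, and grown at 37 °C for at least 48 hr. Viability was read as ATP luminescence.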
IL1B secr inh: blocks inflammasome-driven IL-1 beta release; THP-1 LPS/ATP IL-1B secretion, AlphaLISA, 16 h; active compounds read low; AID 743279; hit rate 4.7% among 360,000; activity change, % at 57.5 µM; in the data active = activity change below about -50%; inconclusive = mostly about -30% to -49%
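THP-1 cells pretreated 1 hr with compounds (up to 57.5 uM final), then stimulated with LPS (250 ng/mL final) plus ATP (1.25 mM final); secreted IL-1B measured by AlphaLISA after 16 hr, decreased signal indicating inhibition.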
HT1080 IDH1KD tx: toxicity to HT-1080 IDH1 knockdown cells (counter line) | HT-1080 IDH1 knockdown viability, ATP luminescence, 48 h | Potency, µM (titrated, usually from 46.1 µM), for inactives: at the highest dose activity, negative = toxicity, actives largely listed as cytotoxic | hit rate 2% among 360,000;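 also: potency is read from the fitted curve at half-maximal effect; 0% = DMSO wells and -100% = cell-free medium wells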
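In this qHTS, HT-1080 cells depleted of IDH1 are exposed for 48 h at 37 °C to compound titrations. Toxicity is scored from CellTiter-Glo luminescence, with DMSO as full viability and medium alone as none.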
TDP1 cell noCPT: qHTS for Inhibitors of human tyrosyl-DNA phosphodiesterase 1 (TDP1): qHTS in cells in absence of CPT; DT40 Tdp1-/- hTDP1 cells, no CPT, ATP luminescence, 48 h; Potency, µM (doses to about 46.2 µM), for the others: at the top dose activity change, negative = growth inhibition, actives largely listed as inhibitors; hit rate 15% among 420,000; AID 686978, 2013; also: potency is read from the fitted curve at half-maximal effect; nearly all actives have a fitted effect of over 55% in size
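A cellular qHTS used chicken DT40 cells lacking endogenous Tdp1 but carrying stably transfected human TDP1. Compounds were applied without camptothecin, and cell growth kinetics were judged by ATP-dependent luminescence after ≥48 hr.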
Numbers without * were called inactive; i = inactive; ? = inconclusive; nt = no result shown; [ ] = dose if it differs, or a comment. Unless noted, calls follow the shape of the dose curve; as a rule, active = well fitted curve in the direction sought with a large enough effect; inconclusive = small, poorly fitted or top-dose-only effect, or another doubt; inactive = no such curve, though single readings can be large; an effect the other way counts as inactive or inconclusive. Unless noted, % is scaled to controls: 0 for no effect and ±100 for the full control effect.

SMILES	HT1080NT lethal	uPA surface inh	TDP1 cell CPT	IL1B secr inh	HT1080 IDH1KD tx	TDP1 cell noCPT
O=c1[nH]c(=O)n(-c2ccccc2)c2c1C(C(F)(F)F)(C(F)(F)F)N=C(C1CCCCC1)N2	7%	-7%	?	-15	5%	23µM*
Cc1cccc(-c2nc(CN3CCCC(C(=O)NCc4ccc(Cl)cc4)C3)c(C)o2)c1 (centres undefined)	nt	nt	-86%	nt	nt	7.3µM*
CCOC(=O)c1c(C)[nH]c(CCC(=O)Nc2cc(C)cc(C)c2)c1C	nt	nt	?	nt	nt	23µM*
Cc1ccc(O)c(NC(=S)NC(=O)c2ccccc2Cl)c1	?	-9%	?	-58*	?	?
Cc1ccc(S(=O)(=O)Nc2ccccc2C(=O)N2CCCCCC2)cc1	-5%	1%	-4%	9	7%	-18%
CN(C)c1ccc(CC(=O)N2CCCC(c3cc(C(=O)Nc4ccc5c(c4)OCO5)no3)C2)cc1 (centres undefined)	-18%	nt	16µM*	-2	?	13µM*
C/C(Cc1ccccc1)=N\NC(=O)CNC(=O)c1ccc(Cl)cc1Cl	-2%	0%	3%	6	-1%	20%
Cc1cc(SCC(=O)c2cccs2)nc2ccccc12	-15%	-3%	16µM*	39	-9%	?
OC(CN1CCCC1)Cn1ccc2ccccc21 (centres undefined)	0%	-9%	-3%	-8	2%	-16%
O=C(N/N=C/c1ccc[nH]1)c1cc(-c2ccc(Cl)cc2)nc2ccccc12	?	-20%	?	6	?	9.2µM*
COc1cccc(-n2c(=O)c3cc(OC)c(OC)cc3n(CC(=O)Nc3ccc(F)cc3)c2=O)c1	nt	nt	?	nt	nt	-13%
Cc1ccccc1S(=O)(=O)Cc1ccc(C(=O)N2CCN(c3cccc(C)c3C)CC2)o1	5.8µM*	-17%	5.2µM*	0	6.5µM*	4.1µM*
CCN(CC(=O)Nc1ccc(NC(C)=O)cc1)C(=O)c1ccc2ccccc2c1	1%	-21%	-9%	-16	-3%	-9%
O=C(CCN1C(=O)/C(=C/c2ccccc2Cl)SC1=S)NCCc1ccc(O)cc1	11%	-15%	?	?	8%	9.2µM*
COc1ccccc1Cc1c(-c2ccc(OC)c(OC)c2)nc2ccc(Cl)cn12	?	nt	?	-28	?	?
CCN(CC)CCCNC(=O)Cn1c(-c2cccs2)cc2cc(Cl)ccc21	nt	nt	?	nt	nt	21µM*
Cc1ccc(NS(=O)(=O)c2ccc3c(c2)CC(C)N3C(=O)C2CCC2)cc1Cl (centres undefined)	nt	nt	16µM*	nt	nt	10µM*
Cc1ccccc1Nc1nc(N)[nH]c(=O)c1N=O	?	nt	?	54	?	?
Cc1ccc(CNS(=O)(=O)c2c(C(=O)N3CCC(C)CC3)c(C)n(C)c2C)cc1	nt	nt	-16%	nt	nt	-29%
CC(CN1CCCCC1)OC(=O)c1ccc(Cl)cc1 (centres undefined)	8%	5%	-8%	8	5%	-10%
COC(=O)c1cc(Cl)cc2c(C)c(C3(O)CCCCC3)[nH]c12	0%	-8%	?	23	0%	21µM*
